{"source": "PubChem BioAssay AID602248", "about": "(The Scripps Research Institute Molecular Screening Center, 2012)", "note": "Hit rate of the full screen: of about 360,000 compounds, about 1,700 (0.47%) were called active. This excerpt belongs to a sample that is enriched for actives. A number with no mark means an inactive call. No stated cut-off is given here; in the data, active means activation above about 15%; inactive means the rest."}
{"assay": "counter-screen for M1 agonists: effect in parental CHO-K1 cells (AID 602248);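 further: untransfected CHO-K1 host cells lacking M1 receptor as counterscreen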", "conditions": "Fluo-8 calcium fluorescence, at 3 µM, hits give high values, scaled to maximal ATP response, vehicle zero"}
{"smiles": "Cc1ccc(OCc2cc(C(=O)N(C)CCn3ccnc3C)no2)cc1C", "activation": "3.36%"}
{"smiles": "CC(C)(c1ccccc1)c1ccc(OCCN2CCCC2)cc1", "activation": "1.86%"}
{"smiles": "COc1cc(NC(=O)COC(=O)CSc2ccc3ccccc3c2)c(C)cc1[N+](=O)[O-]", "activation": "5.21%"}
{"smiles": "CN(c1ccccc1)S(=O)(=O)c1ccc(NC(=O)COc2ccccc2)cc1", "activation": "7.3%"}
{"smiles": "C1CC1Cc1noc(CN2CCN(CC3CC3)CC2)n1", "activation": "1.05%"}
{"smiles": "Cc1cc(CN(C)C(=O)c2cc(COc3ccc(C)c(C)c3)on2)n[nH]1", "activation": "1.86%"}
{"smiles": "C=CCn1c(SCC(N)=O)nnc1-c1cc2c(s1)CCC(CC)C2", "note": "(stereo not given)", "activation": "0.17%"}
{"smiles": "Cn1c2c(c(=O)n(C)c1=O)C(c1cccc([N+](=O)[O-])c1)Nc1ccccc1O2", "note": "(stereo not given)", "activation": "0.17%"}
{"smiles": "COC(=O)c1nc2n(n1)C(c1ccc([N+](=O)[O-])cc1)C(C(=O)Nc1ccc(Cl)cc1)=C(C)N2", "note": "(stereo not given)", "activation": "0.7%"}
{"smiles": "O=C(OCCN=C1NS(=O)(=O)c2ccccc21)c1cccc([N+](=O)[O-])c1", "activation": "1.57%"}
{"smiles": "Cc1nc(Cl)c(C#N)c2c1CCCC2", "activation": "0.61%"}
{"smiles": "Cc1cc2nc3c(=O)n(Cc4ccccc4)c(=O)[nH]c3nc2cc1N", "activation": "47.3% (active)"}
{"smiles": "COc1ccc(NC(=O)Nc2ccc3nsnc3c2)cc1", "activation": "19.9% (active)"}
{"smiles": "COC(=O)[C@]12CCCCC=C1N(CCC1=CCCCC1)C(=O)[C@H](CC(=O)N1CCSCC1)C2", "activation": "2.39%"}
{"smiles": "O=C(/C=C(O)/C=C/c1ccc(O)cc1)/C=C/c1ccc(O)cc1", "activation": "46.7% (active)"}
{"smiles": "CC(=O)Nc1ccc(S(=O)(=O)Oc2ccc(/C=N/N=C3/NC(=O)C(CC(=O)O)S3)cc2)cc1", "note": "(stereo not given)", "activation": "0.03%"}
{"smiles": "COC(=O)c1cnc(Nc2cc(C)ccc2OC)c2ccccc12", "activation": "1.12%"}
{"smiles": "COc1cccc(-c2ccc(C#N)c(SCC(=O)NCCc3ccc(Cl)cc3)n2)c1", "activation": "-0.1%"}
{"smiles": "CCOc1ccc(NS(=O)(=O)c2ccc(C(=O)NC3CCN(Cc4ccccc4)CC3)cc2)cc1", "activation": "15.3% (active)"}
{"smiles": "Nc1ccc2nc3c(=O)[nH]c(=S)[nH]c3nc2c1", "activation": "21.2% (active)"}
{"smiles": "O=C(CN(CC1CCCO1)C(=O)CNS(=O)(=O)c1ccc(F)cc1)NCc1ccco1", "note": "(stereo not given)", "activation": "1.1%"}
{"smiles": "O=C(Cn1ccc([N+](=O)[O-])n1)NCc1cccs1", "activation": "0.12%"}
{"smiles": "COc1ccc2c(CN3CCN(S(=O)(=O)c4cccs4)CC3)cc(=O)oc2c1", "activation": "16.1% (active)"}
{"smiles": "COCCN1C(=O)C(=O)/C(=C(/O)c2ccc(S(=O)(=O)N3CCOCC3)cc2)C1c1ccc(OC)c(OC)c1", "note": "(stereo not given)", "activation": "1.09%"}
{"smiles": "Cc1ccc2c(=O)oc(N(C)C)nc2c1", "activation": "-0.31%"}
{"smiles": "CC(Oc1ccc2ccccc2c1)C(=O)NNC(=S)NC(=O)c1ccco1", "note": "(stereo not given)", "activation": "33.6% (active)"}
{"smiles": "CCNC(=O)C1(C)CCN(C(=O)c2ccccc2)C1", "note": "(stereo not given)", "activation": "-0.33%"}
{"smiles": "CC(C)(C)NC(=O)CN1CCC(NC(=O)C23CC4CC(CC(C4)C2)C3)CC1", "activation": "0.73%"}
{"smiles": "CC12CN3CC(C)(CN(C1)C3c1ccc(Cl)cc1Cl)C2=O", "note": "(stereo not given)", "activation": "-0.45%"}
{"smiles": "CSc1sc(C)cc1C1C(C#N)=C(N)N(c2cccnc2)C2=C1C(=O)CCC2", "note": "(stereo not given)", "activation": "0.25%"}
{"smiles": "O=C(NCCCN1CCN(c2ccc(F)cc2)CC1)Nc1ccc([N+](=O)[O-])cc1", "activation": "15.1% (active)"}
{"smiles": "Cc1cccc(NC(=O)N2CCCCCC2)c1C", "activation": "0.19%"}
{"smiles": "CCC(C(=O)Nc1ncccn1)(C(F)(F)F)C(F)(F)F", "activation": "0.01%"}
{"smiles": "O=C(O)c1cc2c(cc1NC(=O)c1c(F)cccc1Cl)OCCCO2", "activation": "0.67%"}
{"smiles": "O=C1CCC(=O)N(O)CCCCCNC(=O)CCC(=O)N(O)CCCCCNC(=O)CCC(=O)N(O)CCCCCN1", "activation": "-0.15%"}
{"smiles": "CCOc1ccc(OCC)c(NC(=O)C2CCN(S(=O)(=O)c3c(C)noc3C)CC2)c1", "activation": "-0.25%"}
{"smiles": "Cc1ccc(CN(Cc2cccnc2)C(=S)Nc2cccc(Cl)c2C)cc1", "activation": "0.06%"}
{"smiles": "C=CCNC(=O)/C=C/c1ccc(C(C)C)cc1", "activation": "-0.17%"}
{"smiles": "Cc1ccc(S(=O)(=O)N(C)CC(=O)NCCc2c[nH]c3ccccc23)cc1", "activation": "6.95%"}
{"smiles": "COCc1c(N)c(C)nc(Cl)c1C#N", "activation": "16.9% (active)"}
{"smiles": "COc1c(N2CCN(C(=S)Nc3ccccc3F)C(C)C2)c(F)cc2c(=O)c(C(=O)O)cn(C3CC3)c12", "note": "(stereo not given)", "activation": "0.37%"}
{"smiles": "OC(CNCCc1ccc(Cl)cc1Cl)COc1ccccc1", "note": "(stereo not given)", "activation": "16.2% (active)"}
{"smiles": "O=c1c2ccccc2c(-c2ccc(Br)cc2)nn1Cc1ccccc1", "activation": "0.4%"}
{"smiles": "Cc1ccc(/C=C(\\C#N)C(=O)Nc2cccc3ncccc23)o1", "activation": "2.57%"}
{"smiles": "Cc1ccc(NC(=O)COC(=O)CN2CCCCCC2=O)c(C)c1", "activation": "-0.27%"}
{"smiles": "O=C(NCc1ccc2c(c1)OCO2)C(=O)NCC1OCCN1S(=O)(=O)c1ccc(F)cc1", "note": "(stereo not given)", "activation": "1.05%"}
{"smiles": "O=C(Nc1ccc2ccccc2c1)Nc1ccc2snnc2c1", "activation": "14%"}
{"smiles": "CCOc1ccccc1NC(=S)NC(=O)CCc1ccccc1", "activation": "-0.34%"}
{"smiles": "O=C(O)c1cc(Cl)c(Cl)cc1C(=O)Nc1cccc2ncccc12", "activation": "20.9% (active)"}
{"smiles": "Cc1c(Cl)c([N+](=O)[O-])nn1Cc1ccc(C(=O)N/N=C\\c2cc(Cl)ccc2O)o1", "activation": "19.9% (active)"}
{"smiles": "COc1cccc(CNC(=O)CN(C)S(=O)(=O)c2ccc3c(c2)c(=O)n(C)c(=O)n3C)c1", "activation": "1.02%"}
{"smiles": "COc1ccc(Br)cc1CN(C)CC(=O)Nc1cc([N+](=O)[O-])ccc1OC", "activation": "0.64%"}
{"smiles": "Cc1cccc(C(=O)OCC(=O)Nc2sccc2C(N)=O)c1C", "activation": "-0.07%"}
{"smiles": "O=C(CSc1nnc(CN2CCCC2)n1-c1ccc(F)cc1)c1ccc2c(c1)OCO2", "activation": "1.52%"}
{"smiles": "CC(=O)c1c(C)[nH]c(C(=O)OCC(=O)Nc2c(C)n(C)n(-c3ccccc3)c2=O)c1C", "activation": "0.66%"}
{"smiles": "CC(=O)NC(=S)NNC(=O)c1ccc(Br)cc1", "activation": "-0.94%"}
{"smiles": "CC(=O)OC1CCC2(C)C(=CCC3C4CC(=O)N(O)C(=O)C4(C)CCC32)C1", "note": "(stereo not given)", "activation": "0.34%"}
{"smiles": "CCCc1c(C(=O)N/N=C(\\C)CCc2ccc(OC)cc2)nnn1-c1nonc1N", "activation": "0.32%"}
{"smiles": "Cc1c(Cl)c([N+](=O)[O-])nn1CCCC(=O)NC(C)c1ccccc1", "note": "(stereo not given)", "activation": "-0.09%"}
{"smiles": "Cc1nn(C)cc1N1C(=O)c2cccc3c(N)ccc(c23)C1=O", "activation": "40.2% (active)"}
